In PubChem BioAssay AID2238 (Southern Research Specialized Biocontainment Screening …, 2010):
Active and inactive are the calls of the source. How the calls were made is not given here.

Assay: antiviral protection of cells from WNV – synthesized analogs, SAR follow-up (AID 2238)
Details: West Nile virus CPE inhibition in cells; max CPE inhibition: measured here: maximum CPE inhibition observed, at 40 µM, stronger effect = higher value unless noted; series mostly up to 40 µM

SMILES	max CPE inhibition	outcome
O=C(CSc1nc2ccccc2c(=O)n1-c1ccc(F)cc1)Nc1ccc2c(c1)CCC2	65.2%	–
CC1CCCC(C)N1CCCNC(=O)c1cc2c(s1)-c1ccccc1OC2 (stereo not drawn)	77% [measured here: maximum CPE inhibition observed, at 10 µM, stronger effect = higher value]	–
O=C(Nc1nc(-c2ccc(Cl)cc2)cs1)c1ccccc1F	1.34%	inactive
O=C(Nc1nc(-c2ccc(Cl)cc2)cs1)c1ccccc1Cl	0.4%	inactive
CN(C)CCCNC(=S)N1CCN(c2nc(-c3ccccc3)cs2)CC1	55.7% [measured here: maximum CPE inhibition observed, at 20 µM, stronger effect = higher value]	–
CC1(O)c2cc(Br)ccc2N=C2CCCN21 (stereo not drawn)	1.3% [measured here: maximum CPE inhibition observed, at 0.16 µM, stronger effect = higher value]	inactive
O=C(CSc1nc2ccccc2c(=O)n1-c1ccccc1F)Nc1ccc2c(c1)CCC2	71.6% [measured here: maximum CPE inhibition observed, at 20 µM, stronger effect = higher value]	–
O=C(CSc1nc2ccccc2c(=O)n1-c1ccc(F)c(Cl)c1)Nc1ccc2c(c1)CCC2	65.7% [measured here: maximum CPE inhibition observed, at 20 µM, stronger effect = higher value]	–
CCN(CC)CCCNC(=S)N1CCN(c2nc(-c3ccccc3)cs2)CC1	76% [measured here: maximum CPE inhibition observed, at 20 µM, stronger effect = higher value]	–
CC1CCN(CCCNC(=O)c2cc3c(s2)-c2ccccc2OC3)CC1	73.1% [measured here: maximum CPE inhibition observed, at 20 µM, stronger effect = higher value]	–
